Laboratory results taken from PubChem BioAssay AID602142 (NMMLSC, 2011).
Some of the results follow. Activity calls are given as the source filed them. The rule behind the calls is not given here.

Molecular target: Lethal factor (Bacillus anthracis) (UniProt P15917)
Assay: anthrax lethal factor cleavage blockers – biochemical, multiplex microsphere, cherry pick 1, confirmation (AID 602142)
Details: multiplex microsphere protease cleavage assay, LF; at 10 µM; active compounds read high

Sequence of Lethal factor (Bacillus anthracis) (P15917 whole entry, looked up): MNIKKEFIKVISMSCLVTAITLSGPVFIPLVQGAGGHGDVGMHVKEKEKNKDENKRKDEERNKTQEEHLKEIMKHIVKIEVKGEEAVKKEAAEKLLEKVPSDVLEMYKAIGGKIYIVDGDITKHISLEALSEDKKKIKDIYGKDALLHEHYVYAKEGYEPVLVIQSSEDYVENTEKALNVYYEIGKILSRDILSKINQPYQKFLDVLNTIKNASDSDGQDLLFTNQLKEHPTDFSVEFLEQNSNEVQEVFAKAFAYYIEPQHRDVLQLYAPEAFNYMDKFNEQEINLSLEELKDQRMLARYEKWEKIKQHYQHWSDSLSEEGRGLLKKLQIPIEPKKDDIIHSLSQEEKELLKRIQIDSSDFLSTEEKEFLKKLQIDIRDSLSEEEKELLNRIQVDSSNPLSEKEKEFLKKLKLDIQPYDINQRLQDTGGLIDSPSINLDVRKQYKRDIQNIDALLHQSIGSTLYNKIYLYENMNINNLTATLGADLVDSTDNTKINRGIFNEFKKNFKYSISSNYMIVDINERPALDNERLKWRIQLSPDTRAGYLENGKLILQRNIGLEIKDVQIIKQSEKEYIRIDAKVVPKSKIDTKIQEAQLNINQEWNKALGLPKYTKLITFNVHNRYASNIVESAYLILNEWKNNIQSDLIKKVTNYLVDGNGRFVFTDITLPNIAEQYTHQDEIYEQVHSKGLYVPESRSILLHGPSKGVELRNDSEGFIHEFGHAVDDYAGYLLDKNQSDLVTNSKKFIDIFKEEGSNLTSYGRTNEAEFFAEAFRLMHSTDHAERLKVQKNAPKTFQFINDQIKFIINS

Row | Compound | inhibition
1 | COc1cc(C(=O)NCc2ccc3c(c2)cc(C)n3C)cc(OC)c1OC | -4% (inactive)
2 | O=C(Nc1nnc(CCc2ccccc2)s1)C1CCCO1 (stereo unspecified) | 2.9% (inactive)
3 | COc1ccc(NS(=O)(=O)c2cc(C(=O)Nc3ccccc3C(=O)O)ccc2C)cc1 | -2.7% (inactive)
4 | Nc1ccccc1Sc1cc(Cl)nnc1Cl | -3.5% (inactive)
5 | COCCn1nnnc1C(c1cc2ccc(OC)cc2[nH]c1=O)N1CCc2ccccc2C1 (stereo unspecified) | -6.3% (inactive)
6 | COCc1cc(=O)[nH]c(SC)n1 | -4.9% (inactive)
7 | CCCN1C2CCCC1CC(NC(=O)c1cccc(OC)c1)C2 (stereo unspecified) | 3.1% (inactive)
8 | O=S(=O)(NC1CCCCC1N1CCC(O)CC1)c1ccc(Cl)cc1 (stereo unspecified) | -1.6% (inactive)
9 | COC(=O)CN(c1nc(C)c(Cl)c(OC)n1)S(=O)(=O)c1ccc(C)cc1 | 2.2% (inactive)
10 | O=C(CN1CCCCCC1)Nc1c(Cl)cc(Cl)cc1Cl | 2.3% (inactive)
11 | COc1ccccc1-n1c(-c2cc(-c3ccco3)[nH]n2)n[nH]c1=S | 2.2% (inactive)
12 | CC1CCN(C(=O)c2ccc(S(=O)(=O)Cc3cc(F)ccc3F)c([N+](=O)[O-])c2)CC1 | 1.6% (inactive)
13 | Brc1ccc2ncnc(NCc3cccnc3)c2c1 | -1.9% (inactive)
14 | Cc1onc(-c2ccccc2Cl)c1C(=O)NCCn1ccc2ccccc21 | 4.3% (inactive)
15 | CCOCCn1c(-c2ccccc2)nc2ccccc21 | -0.9% (inactive)
16 | Cc1ccc2[nH]cc(CCNC(=O)C3CCCCC3)c2c1 | 3.7% (inactive)
17 | CCCSc1nc2sc3c(c2c(=O)n1-c1ccc(OC)cc1)CCN(C)C3 | 4.5% (inactive)
18 | CN1CCN(c2ccc(NC(=O)c3ccccc3)cc2)CC1 | 4.8% (inactive)
19 | OC(c1ccc(Cl)cc1)C(CN1CCOCC1)c1ccccc1 (stereo unspecified) | 3.2% (inactive)
20 | CCN1CCN(C(C(=O)NC2CCCC2)c2cc3c(cc2[N+](=O)[O-])OCO3)CC1 (stereo unspecified) | 1.5% (inactive)
21 | COc1cc2cc(CN(CCN3CCCC3)C(=O)Nc3ccccc3Cl)c(=O)[nH]c2cc1OC | -0.1% (inactive)
